Bioassay records (PubChem BioAssay)
Hits are enriched below; roughly 4% of the tested compounds scored in any of these assays.
Mtb UGM inh – blocks M. tuberculosis UGM enzyme; purified UGM, fluorescence polarization probe displacement; inhibition, % at 10 µM; actives 0.06% (n = 320,000); in the data active means inhibition above about 10%, passing the limit was not always enough
GDH-TPI inh – GDH-TPI coupled enzyme inhibition counter-screen; GDH-TPI coupled enzyme counterscreen, NADH absorbance; inhibition, % at 4.8 µM; actives 1.2% (n = 360,000); in the data active means inhibition above about 30%
Rv3671c protease – inhibits the M. tuberculosis serine protease Rv3671c; inhibition, % at 5.96 µM; actives 0.048% (n = 320,000); in the data active means inhibition above about 38%;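 further: extracellular domain of Rv3671c used as enzyme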
Target sequence (P9WHR9 whole entry, looked up, the tested form may be a part): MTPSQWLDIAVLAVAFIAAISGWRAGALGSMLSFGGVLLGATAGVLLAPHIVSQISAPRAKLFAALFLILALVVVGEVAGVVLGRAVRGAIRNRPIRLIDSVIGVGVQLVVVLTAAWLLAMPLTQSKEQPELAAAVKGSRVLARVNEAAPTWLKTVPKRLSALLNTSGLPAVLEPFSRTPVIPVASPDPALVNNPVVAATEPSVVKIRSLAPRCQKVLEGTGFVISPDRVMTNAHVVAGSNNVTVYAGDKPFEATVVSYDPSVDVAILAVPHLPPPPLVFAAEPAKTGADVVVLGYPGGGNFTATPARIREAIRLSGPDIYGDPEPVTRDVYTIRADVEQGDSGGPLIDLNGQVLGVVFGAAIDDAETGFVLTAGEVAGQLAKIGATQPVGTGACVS
RecA intein inh – blocks M. tuberculosis RecA intein splicing | P9WHJ3 | cell-free RecA intein splicing, fluorescence | inhibition, % (test concentration not listed) | actives 0.75% (n = 290,000) | AID 2221; in the data active means inhibition above about 30%
Mtb bLac sens – beta-lactam sensitization of Mtb H37Rv. M. tuberculosis H37Rv growth with meropenem, percent inhibition. inhibition, % at 25 µM. actives 0.27% (n = 330,000); call rule not given here;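 further: growth measured after seven days incubation then overnight dye step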
Mtb FBA inh – inhibits M. tuberculosis FBA enzyme. inhibition, % at 1 µM. AID 588726. actives 2.3% (n = 360,000). P9WQA3. purified M. tuberculosis FBA, fluorescence read-out; in the data active means inhibition above about 27%
Large screens that a line does not name were inactive.

Cc1ccc(S(=O)(=O)N2CCC(C(=O)OCC(=O)NC(C)c3ccc(F)cc3)CC2)cc1C (stereo not drawn)	none (no result: RecA intein inh)
Cc1c(-c2ccccc2)c(=O)oc2cc(O)ccc12	Mtb FBA inh active
CC1OC2CC(=O)OC2C2=C1C(=O)c1c(O)cccc1C2=O (stereo not drawn)	none (no result: Mtb UGM inh, Rv3671c protease, RecA intein inh, Mtb bLac sens)
O=c1[nH]c2ccc(Cl)cc2c(O)c1-c1ccccc1	Mtb FBA inh 34
Cc1c(OC(C)C(=O)NCCCN2CCOCC2)ccc2c3c(c(=O)oc12)CCC3 (stereo not drawn)	none
COc1cc2ccc(=O)oc2c(O)c1O	none (no result: Mtb UGM inh, Rv3671c protease, RecA intein inh, Mtb bLac sens)
O=c1ncccn1C1OC(CO)C(O)C1O (stereo not drawn)	none (no result: Mtb UGM inh, GDH-TPI inh, Rv3671c protease, RecA intein inh, Mtb bLac sens)
N#C/C(=C\Nc1ccc2c(c1)OCCO2)C(=O)NCc1ccco1	GDH-TPI inh 44
N#Cc1ccc(Cl)cc1NC(=O)CSc1nc2nc(-c3cccs3)cc(C(F)(F)F)c2c(=O)[nH]1	none (no result: GDH-TPI inh, Mtb FBA inh)
CC1(C)CC(=O)c2sc(N3CCCCC3)nc2C1	GDH-TPI inh 42
O=C1c2cccc3c(N4CCCCC4)ccc(c23)C(=O)N1CCO	Mtb UGM inh 30
CCc1nc(Nc2cccc(O)c2)c2oc3ccccc3c2n1	GDH-TPI inh 31 (no result: Rv3671c protease)
CC(C)NC(=O)Nc1cccc2c1O[C@H](CN(C)S(=O)(=O)c1ccc(F)cc1)[C@@H](C)CN([C@H](C)CO)C2=O	none (no result: Mtb UGM inh, RecA intein inh)
CCOC(=O)c1c(-c2ccc(OC)cc2)oc2ccc(OC(=O)N(C)C)cc12	Mtb FBA inh active
CCCc1cc(NCCOCCO)n2c(nc3ccccc32)c1C#N	Mtb FBA inh active (no result: Mtb UGM inh, Rv3671c protease, RecA intein inh, Mtb bLac sens)
COc1ccc(Cc2nnc3n2N=C(c2cc4ccccc4o2)CS3)cc1OC	GDH-TPI inh 41
Nc1c(Cl)ncnc1N/N=C/c1ccncc1	GDH-TPI inh 48
CCOc1ccc(-c2nc3ccccc3c(=O)o2)cc1	none
COc1cc(/C=N/N=C(/N)c2nonc2N)cc(Br)c1OCc1ccccc1C	GDH-TPI inh 34.3
Cn1c(/C=C/c2ccccc2)nc2ccccc2c1=O	none
CCCCN(C(C)=O)c1c(CC)nc2ccc(C(=O)NCCCN(C)C)cn12	none (no result: Mtb UGM inh, Rv3671c protease, RecA intein inh, Mtb bLac sens)
Cc1noc(/C=C/N(C)C)c1S(=O)(=O)N1CCCC(C(=O)NC2CCCCC2)C1 (stereo not drawn)	GDH-TPI inh 58
C/C(CC(=O)Nc1ccccn1)=N\NC(=O)c1ccc(C)cc1	RecA intein inh 47
Cc1ccc(C(=O)N/N=C\c2cccnc2)s1	none
NNC(=O)/C(=C\c1ccco1)NC(=O)c1ccco1	GDH-TPI inh 35.0
COc1ccc2sc(-c3ccc(S(C)(=O)=O)cc3)c(C(=O)NCCc3c[nH]c4ccccc34)c2c1	none (no result: RecA intein inh)
Cc1ccc2nc(-c3ccncc3)c(Nc3ccccc3)n2c1	none
O=C(Nc1cccc(C(=O)O)c1)/C(=C\c1ccc2c(c1)OCO2)NC(=O)c1ccccc1Br	GDH-TPI inh 36 (no result: Mtb UGM inh, Rv3671c protease, RecA intein inh, Mtb bLac sens)
CC(C)n1c(O)c(N=NC(=O)CNC(=O)Cc2ccc(Cl)cc2)c2ccccc21	none
COc1ccc2o/c(=N\O)c(C(=O)Nc3ccc(C)cc3)cc2c1	none (no result: Mtb UGM inh, Rv3671c protease, Mtb bLac sens)
Cc1cc2cc3c(=O)[nH]c(=O)[nH]c3nc2cc1C	none (no result: GDH-TPI inh, Mtb FBA inh)
COc1cccc(C(c2nnnn2C(C)(C)C)N2CCN(C/C=C/c3ccccc3)CC2)c1OC (stereo not drawn)	none (no result: Mtb UGM inh, GDH-TPI inh, Rv3671c protease, RecA intein inh, Mtb bLac sens)
COc1ccc(-n2cc(C#N)c(=O)[nH]c2=O)cc1	none
COCCn1c(=S)[nH]c2cc(C(=O)NCc3ccc(F)cc3)ccc2c1=O	none (no result: Mtb UGM inh, Rv3671c protease, RecA intein inh, Mtb bLac sens)
Fc1ccc(-c2nc3nc4ccccc4nc3n2Cc2ccco2)cc1	GDH-TPI inh 40
COc1ccc(C2c3ccc(O)cc3Oc3ncn4nc(-c5ccccn5)nc4c32)cc1 (stereo not drawn)	GDH-TPI inh 36.4
CCN(CCCCN1C(=O)c2ccccc2C1=O)c1ccc2c(c1)C(=O)N(C)C2=O	GDH-TPI inh 43
CCOC(CCNC(=O)c1cc2c(=O)[nH]c3ccccc3c2s1)OCC	none
Cc1oc2ccc(O)cc2c1C(=O)c1ccc(F)cc1	none
COc1ccc(-c2nc(C#N)c(NCc3ccc(C)cc3)o2)cc1OC	Mtb FBA inh 143.9
O=C(COC(=O)C1CCC1)NCc1ccc(F)cc1	none
